# Screening results deposited in PubChem by several laboratories.
# Only some compounds are listed: those with a hit (about 1.8% of all), similar ones and a draw of the others.
# PGE2 EP2 inh – human EP2 receptor antagonists, primary screen, TR-FRET cAMP, C6 glioma cells; C6 glioma cells expressing human EP2; cells stimulated with saturating PGE2; inhibition, % at 25 µM; actives 0.52% (n = 260,000);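 active means percent inhibition above 40 after rounding to a whole number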;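 further: rat C6 glioma host cells with rolipram phosphodiesterase inhibitor present; the protocol text gives 20 µM as final concentration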
# Target sequence (P43116 whole entry, looked up): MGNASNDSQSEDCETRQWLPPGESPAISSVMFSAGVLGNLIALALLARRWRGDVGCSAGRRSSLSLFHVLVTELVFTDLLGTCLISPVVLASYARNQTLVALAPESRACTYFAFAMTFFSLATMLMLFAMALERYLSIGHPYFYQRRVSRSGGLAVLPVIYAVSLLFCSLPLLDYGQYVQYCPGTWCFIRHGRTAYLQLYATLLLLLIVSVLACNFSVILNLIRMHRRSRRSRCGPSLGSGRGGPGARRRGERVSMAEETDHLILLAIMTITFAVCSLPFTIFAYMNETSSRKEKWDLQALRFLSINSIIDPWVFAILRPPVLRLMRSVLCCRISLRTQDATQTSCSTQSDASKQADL
# eIF4E 4G PPI – eIF4E–eIF4G protein interaction inhibitors, primary screen, biochemical, uHTS, TR-FRET, eIF4GI fragment; Eukaryotic translation initiation factor 4E (Mus musculus) + Eukaryotic translation …; TR-FRET eIF4E-eIF4GI(517-606) binding, 2 h; inhibition, % at 21.7 µM; actives 0.37% (n = 220,000); AID 782, 2007;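 active means inhibition above about 30%, limit read from the data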;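 further: 0% = full FRET control wells and 100% = background wells lacking eIF4GI fragment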
# EP2 modulator – EP2 receptor modulators, cAMP readout, primary screen, cell-based, HTRF cAMP, PGE2 stimulation; EP2-expressing cells, cAMP HTRF FRET, PGE2 co-stimulation; Prostaglandin E2 receptor EP2 subtype (Homo sapiens), P43116; induction, % at 25 µM; actives 0.83% (n = 260,000);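 active means compounds whose cAMP rise, as percent of the full-agonist control response, exceeds 60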;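 further: rat C6 glioma line stably carrying human EP2 under a CMV promoter; the protocol text gives 20 µM as final concentration; 100% = response of wells given 1 µM PGE2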
# PERK inhibitor – block of dimerizer-induced PERK translation repression, primary screen, PERK inhibitor project, CHO PERK-DD cells, SEAP luminescence, HTS; CHO PERK-DD fusion, SEAP luminescence translation reporter; inhibition, % at 5.6 µM; actives 0.17% (n = 220,000); AID 1416, 2008;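 active means inhibition above the mean inhibition of all tested compounds plus 3 SD, set separately per screening campaign, cut at about 2.9% in these data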;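 further: PERK kinase domain activated by AP20187 dimerizer at 100 nM; 0% = DMSO with dimerizer and 100% = rapamycin at 8.4 µM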
# * marks the source's active call; other numbers are inactive results; x = not tested or not shown; ! = a repeat was not active; [ ] = remark or other dose.
SMILES,PGE2 EP2 inh,eIF4E 4G PPI,EP2 modulator,PERK inhibitor
O=[N+]([O-])c1ccc(Cl)c(CNc2ncnc3c2ncn3[C@@H]2CCCCO2)c1,43*,x,13,x
Cn1c(=O)oc2cc(S(=O)(=O)NC3C4CCCCC43)ccc21 (centres undefined),8,x,-39,x
COc1cc2c(cc1OC)C(c1ccccc1F)N(Cc1cncn1C)CC2 (centres undefined),2,x,5,x
COc1ccc(CN2C(=O)c3cccnc3C2Nc2cc(Cl)ccc2OC)cc1 (centres undefined),5,99*,22,0
Cc1nnc(Sc2cc(NCCO)c([N+](=O)[O-])c3nonc23)s1,50*,0,-69,0
CC(C)(C)c1ccc(CCC2OCC(C[N+]3(C)CCOCC3)O2)cc1 (centres undefined),14,91*,18,1
Oc1ccc(/C=N/Nc2nn3cnnc3c3ccccc23)cc1,9,98*,-12,0
CCOC(=O)C1=C(C)NC(C)=C(C(=O)OCC)C1c1cccc(Cl)c1,29,x,-71,x
CCOc1ccccc1C1C2=C(CC(C)(C)CC2=O)NC2=C1C(=O)c1ccccc12 (centres undefined),10,x,2,x
C=CC[N+]1(CC(=O)OC)CC[N+](CC=C)(CC(=O)OC)CC1 (centres undefined),8,x,2,x
O=[N+]([O-])c1cc2oc3c(c2c(C=NCc2ccccc2)c1O)CCCC3,48*,3,22,1
c1ccc2c(c1)OCc1cn[nH]c1-2,4,51*,-28,0
CCn1c(COc2ccccc2C)nnc1SCC(=O)Nc1sc(C)c(C)c1C#N,4,x,-11,x
O=C(Nc1c(C(=O)C2CC2)oc2ccccc12)c1ccc(Cl)cc1,5,2,64*,1
CC1CC(C)CN(C(=O)Cn2c(SCC(=O)Nc3ccccc3)nc3ccccc32)C1 (centres undefined),12,x,24,x
NCc1c(O)ccc2ccccc12,8,-4,-27,-1
O=C(O)c1cc2n(n1)C(C(F)(F)F)CC(c1ccccc1)N2 (centres undefined),7,6,-12,1
Cc1ccc(C(=O)c2c(N)sc(C)c2C)cc1,7,x,39,x
Clc1ccc2nc(-c3ccccc3)nn2n1,5,x,0,x
COc1ccc(C)cc1NC(=O)C1CCN(S(=O)(=O)c2ccc(OC)c(OC)c2)CC1,5,x,-46,x
COc1cc(C2NC(=O)NC(C)=C2C(=O)OC(C)(C)C)cc(OC)c1OC (centres undefined),15,x,-3,x
Cc1cc2c(NC(=O)Nc3ccc(F)cc3)cccc2nn1,12,2,-17,3.4*
Cc1ccc2cc(CN(CCO)C(=O)NCc3ccccc3)c(=O)[nH]c2c1,5,x,21,x
CN(C)c1ccc(NC(=O)CSc2nc(N)c(C(=O)Nc3ccc(N(C)C)cc3)s2)cc1,41*,10,-43,-1
O=S(=O)(c1cccs1)N1CN(Cc2ccccc2)c2nc3ccccc3nc21,14,0,30,1
SMILES,PGE2 EP2 inh,eIF4E 4G PPI,EP2 modulator,PERK inhibitor
CCOP1(=O)OCC2OC(n3cnc4c(N)ncnc43)C(O)C2O1 (centres undefined),5,0,104*,2
CCCOc1cccc(/C(O)=C2/C(=O)C(=O)N(CCN(C)C)C2c2cccs2)c1 (centres undefined),5,x,-2,x
Cc1nnc(N)[nH]c1=O,14,x,-10,x
CC/C(=N/NC(=O)c1ccc(Br)o1)c1ccc(Cl)cc1,11,-1,45,0
CCOc1ccccc1NC(=O)C1OC2OC3(CCCCC3)OC2C2OC3(CCCCC3)OC12 (centres undefined),50*,x,0,x
O=C(Nc1cccc(Cl)c1)c1cc(N=Nc2ccc([N+](=O)[O-])cc2Cl)ccc1O,39,33*,-64,0
COc1ccc(CCNC(=O)c2ccc(-c3ccccc3Cl)o2)cc1OC,62*,x,-87,x
O=c1cc(-c2ccccc2Cl)oc2c(NS(=O)(=O)c3cc(Cl)cc(Cl)c3O)ccc(O)c12,45*,15,8,0
Brc1cc2c(cc1/C=N/Nc1nc3ccccc3s1)OCO2,41*,-10,-28,1
COc1ccc(CN2CCN(Cc3ccncc3)CC2)cc1OCc1ccccc1,13,x,-3,x
O=C(NC1CCCC1)C(c1ccccc1Cl)N(Cc1ccco1)C(=O)Cc1cccs1 (centres undefined),15,x,64*,x
O=C(O)c1cccc(N/N=C/c2ccc(F)c(F)c2)c1,15,-3,-31,0
CCCSc1nc2c(c(=O)[nH]c(=O)n2C)n1CCOC,17,x,-8,x
Nc1ccc2nc(-c3ccc(Cl)cc3)[nH]c2c1,14,2,-26,x
Cc1ccc2c(c1)C(=NC1CCCCC1)c1cc3ccccc3nc1-2,8,6,37,1
CN(C)NC(=S)NC1CC2CCC1C2 (centres undefined),8,90*,-16,-1
Cc1cc(OCc2ccccc2)ccc1/C(O)=C1/C(=O)C(=O)N(Cc2cccnc2)C1c1ccncc1 (centres undefined),18,-4,64*,1
CCOC(=O)c1[nH]c(C)c(C(=O)O)c1C,6,2,22,3.3*
c1coc(C2OCC3(CO2)COC(c2ccco2)OC3)c1 (centres undefined),54*,2,33,1
Cc1cc(Cc2c(C)c(C)c(Cc3cc(C)cc(C(C)(C)C)c3O)c(C)c2C)c(O)c(C(C)(C)C)c1,55*,x,16,x
CCn1c(SCC(=O)NCc2ccc3c(c2)OCO3)nnc1-c1cccs1,5,68*,-2,0
Cc1ccc(-c2cc3ccccc3nc2N2CCCC2)cc1,11,-6,62*,1
COc1ccc([C@@H](Nc2ccccn2)c2cc(C(C)(C)C)cc(C(C)(C)C)c2O)cc1,46*,x,36,x
COc1ccc(F)cc1S(=O)(=O)NCc1ccco1,5,x,-19,x
CCCn1c(SCC(=O)N2CCCCCC2)nc2c1c(=O)n(C)c(=O)n2C,11,x,-6,x
SMILES,PGE2 EP2 inh,eIF4E 4G PPI,EP2 modulator,PERK inhibitor
Cc1ccc(NC(=S)N2CCC(c3nc4ccccc4o3)CC2)cc1C,7,x,-90,x
Cc1cccc(NS(=O)(=O)c2cccs2)n1,8,-1,4,1
O=S(=O)(O)c1ccc2c(N=Nc3cccc4ccccc34)c(O)c(S(=O)(=O)O)cc2c1,57*,x,-17,x
N#C/C(=C\c1ccc(N2CCOCC2)o1)c1nc2ccccc2[nH]1,42*,-10,-34,0
NC(=O)CC(NC(=O)c1ccc(Br)cc1)c1ccc(NCc2ccc(F)c(F)c2)c([N+](=O)[O-])c1 (centres undefined),43*,-5,-16,x
COC(=O)c1[nH]c2ccc(C)cc2c1NS(=O)(=O)c1ccc(F)c(C)c1,x,9,63*,0
O=C(Nc1ccccc1)c1nnsc1S(=O)c1ccc(Cl)cc1 (centres undefined),142*,1,-26,0
O=C(NC1CCCCC1)C(c1ccco1)N(C(=O)Cc1cccs1)c1ccc(F)cc1 (centres undefined),10,x,66*,x
